From the supplement of paper PMC9433436
± gives the standard deviation of the averaged measurements. Over roughly 4,100 sequences, “relative kcat/Km (krel) vs genomic leader AAAGAU” has its median near 1.7; the highest 2% begin near 6.5. The entries come from a sample that favours the highest values as a whole.

Target: T1, E. coli RNase P holoenzyme (M1 P RNA + rnpA protein) (UniProt P0A7Y8)
T1 sequence: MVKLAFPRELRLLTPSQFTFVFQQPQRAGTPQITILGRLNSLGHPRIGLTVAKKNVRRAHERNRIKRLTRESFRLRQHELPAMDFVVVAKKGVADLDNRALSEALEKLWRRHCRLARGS
Assay: relative kcat/Km (krel) vs genomic leader AAAGAU (relative (reference leader = 1)); higher = faster RNase P cleavage
Protocol: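 HTS-Kin: a pool of ptRNA-Met (21C construct) with all 4096 combinations of 5' leader nucleotides N(-6) to N(-1) was processed in vitro by E. coli RNase P (P RNA + rnpA/C5 protein) under multiple-turnover conditions at 37 C, pH 8, 17.5 mM MgCl2. Residual substrate was Illumina-sequenced at several fractions reacted, and relative kcat/Km (krel) was computed by internal competition kinetics, calibrated to the genomic leader (AAAGAU = 1). The listed hexamer is the varied N(-6)..N(-1) leader (DNA letters), and it sits between a fixed 5' stem-loop flank (GCAUGCACGAAAGUGCGUGCUAUGAA) and the mature tRNA-Met starting GGCUACGUAGCUCAGUUGG. Two technical replicates are averaged.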

[1] = fraction of substrate reacted: ~9-10% (9.79% repeat 1, 9.1% repeat 2)
[2] = fraction of substrate reacted: ~13-16% (15.68% repeat 1, 13.17% repeat 2)
[3] = fraction of substrate reacted: ~26-29% (28.66% repeat 1, 26.4% repeat 2)

Sequence | relative kcat/Km [1] | relative kcat/Km [2] | relative kcat/Km [3]
TGACTT | 1.97 ± 0.23 | 2.77 ± 0.65 | 3.33 ± 1.3
TGGACC | 0.825 ± 0.51 | 0.618 ± 0.3 | 0.551 ± 0.0088
CGGGCA | 1.28 ± 0.55 | 0.965 ± 0.75 | 0.825 ± 0.17
TTCTTC | 4.65 ± 1.6 | 5.94 ± 0.85 | 7.95 ± 3.2
TTCTTT | 4.38 ± 0.77 | 6.36 ± 1.2 | 8.65 ± 4
CTCACC | 2.93 ± 0.11 | 4.4 ± 1.5 | 6.21 ± 2.6
AACAAT | 1.84 ± 0.24 | 3.26 ± 0.41 | 4.49 ± 1.9
CAATAT | 3.27 ± 0.33 | 4.46 ± 0.96 | 6.37 ± 3
GGCCTC | 1.28 ± 0.39 | 0.933 ± 0.5 | 1.94 ± 0.76
CGACAT | 3.05 ± 0.3 | 3.54 ± 1.1 | 4.82 ± 1.8
TAATAT | 3.78 ± 1.4 | 5.05 ± 0.28 | 7.45 ± 3.4
ATCGCT | 2.5 ± 0.7 | 2.34 ± 0.31 | 3.27 ± 0.6
ATCCTC | 3.86 ± 1.3 | 4.11 ± 1.6 | 4.92 ± 2
AAAAGC |  |  | 0.981 ± 0.48
CATTTG |  |  | 1.49 ± 0.39
GCACGC |  |  | 1.29 ± 1.2
ACGTTG |  |  | 1.56 ± 0.44
TCATGG | 0.253 ± 0.062 | 0.443 ± 0.084 | 0.476 ± 0.47
AGTACT | 2.34 ± 1.3 | 2.42 ± 0.095 | 3.74 ± 1.6
AGTGTG |  |  | 0.473 ± 0.33
TCCAAG | 2.34 ± 1.2 | 1.77 ± 1.2 | 4.8 ± 1.6
TAATCG |  | 0.624 ± 0.13 | 1.73 ± 0.43
GTCGGA |  | 1.67 ± 1.1 | 1.51 ± 1.2
GGCGAC | 2.53 ± 0.11 | 2.47 ± 1.2 | 4.08 ± 1.4
ACCGAG | 2.58 ± 2.5 | 0.833 ± 0.22 | 2.44 ± 0.21
GTACGC | 2 ± 0.098 | 2.7 ± 0.46 | 3.72 ± 1.3

Sequence | relative kcat/Km [1] | relative kcat/Km [2] | relative kcat/Km [3]
CGTATA | 2.37 ± 0.34 | 2.75 ± 0.17 | 3.94 ± 1.5
GTCAAA | 4.62 ± 1.6 | 5.99 ± 1.9 | 8.75 ± 3.3
CGCTGA | 1.89 ± 0.05 | 2.02 ± 1 | 3.55 ± 0.89
AATACA | 1.91 ± 0.78 | 1.7 ± 0.041 | 2.02 ± 0.66
AACCGC | 3.24 ± 0.86 | 3.02 ± 0.23 | 4.02 ± 0.71
ACACGG |  | 0.487 ± 0.4 | 
GTTACA | 1.9 ± 0.82 | 2.16 ± 0.12 | 3.09 ± 1.2
TGTCAC | 3.25 ± 2.2 | 4.8 ± 0.85 | 7.18 ± 3
TTCTTA | 4.55 ± 1.2 | 5.9 ± 0.59 | 7.98 ± 3.2
CGATAC | 3.25 ± 1.4 | 4.04 ± 1 | 5.79 ± 2.4
AGTTAT | 2.78 ± 0.19 | 4.36 ± 0.82 | 7 ± 3.2
GTCCTA | 3.11 ± 1.4 | 3.47 ± 0.34 | 4.9 ± 1.2
CCAGTC | 2.41 ± 0.63 | 1.32 ± 0.76 | 1.52 ± 0.37
TACGCC | 3.64 ± 0.043 | 5.35 ± 1.7 | 7.66 ± 3.3
CGAGAG | 0.809 ± 0.14 |  | 0.931 ± 0.1
GCGTAC | 2.64 ± 0.68 | 1.98 ± 0.25 | 3.77 ± 1.5
CTCAAC | 3.75 ± 0.14 | 5.06 ± 1.2 | 7.63 ± 3.4
ATGCAG |  | 0.709 ± 0.22 | 0.668 ± 0.4
CGACCC |  | 0.175 ± 0.13 | 1.47 ± 0.038
ATCAGT |  | 1.79 ± 1.8 | 2.19 ± 2.2
TTAGGG | 0.357 ± 0.048 | 1.11 ± 0.86 | 2.15 ± 2.1
ACCGAC | 2.3 ± 2.1 | 3.17 ± 0.29 | 4.58 ± 1
ACAGTG |  |  | 0.981 ± 0.72
GCTCGG | 0.809 ± 0.37 | 0.268 ± 0.21 | 0.748 ± 0.15
TTGTCG |  |  | 1.07 ± 0.3
TTGTTC | 1.96 ± 0.092 | 2.08 ± 0.17 | 3.27 ± 1.5
